Screening results: PubChem, several laboratories
Sampled rows, rich in hits. Any-hit rate of the full collection: about 4%.
PAX8 inh HTS – inhibitors of PAX8-driven TPO luciferase reporter, primary screen, RMG-I cells, single concentration; inhibition, % at 12.6 µM; SteadyGlo, 24 h; AID 652154, 2013; 360,000 compounds, 1.2% hits;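 active = mean replicate inhibition at least 60% with every replicate also reaching 60%; inconclusive = only one of the two criteria is met; inactive = mean below 60% and not all replicates reaching 60%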;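 note: luciferase light reporting Pax8 driven TPO promoter activity; plate controls were median of neutral control wells for no effect and mitoxantrone controls for full effect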
Shn3 inh set2 – reduction of Shn3 3'UTR firefly luciferase signal, primary screen, Schnurri-3 inhibitor project, cell-based, Clone20 osteoblasts, set 2; Clone20 osteoblast Shn3 3'UTR firefly luciferase, 24 h; inhibition, % at 12.5 µM; 360,000 compounds, 0.52% hits; AID 588674, 2011;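 active = mean inhibition of at least 75% with every replicate also reaching 75%; inconclusive = mean inhibition at least 75% but some replicate below; inactive = mean inhibition below 75%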;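 note: 0% = median of neutral control wells and 100% = pilot-screen positive control compound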
CSC inhib – cancer stem cell viability inhibitors, primary screen, luminescence; cancer stem cell-like cells viability; inhibition, % at 7.5 µM; 300,000 compounds, 1.1% hits; AID 2717, 2010; in the data active = inhibition above about 75%; inconclusive = no clear call, values can overlap the other calls; tested in HMLE shEcad cells
Mdm2 MdmX PPI – inhibitors of human Mdm2-MdmX association, primary screen, cell-based, luminescence, split luciferase, SaOS-2, uHTS. Protein Mdm4 (Homo sapiens) + E3 ubiquitin-protein ligase Mdm2 (Homo sapiens), …. SaOS-2 split-luciferase Mdm2/MdmX complementation. inhibition, % at 8 µM. 330,000 compounds, 3% hits. AID 485346, 2010;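 active = inhibition of at least 50% at 8 µM in the primary screen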
Beta cell apopt – inhibitors of cytokine-induced beta cell apoptosis, primary screen, luminescence; INS-1E cytokine-induced death, ATP luminescence, 48 h; percent of positive-control rescue, neutral wells zero; protection from apoptosis, % (test concentration not listed); 300,000 compounds, 0.8% hits;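 active = Every replicate reaches about 75%, or at least half do and their mean reaches it too, limit read from the data; inconclusive = At least half of replicates reach the limit but their mean does not; inactive = Under half of replicates reach the limit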;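 note: 0% = cytokine-treated negative control wells and 100% = positive control rescue; higher means more ATP so stronger rescue from cytokine killing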
Gli-Sufu block – Gli-Sufu pathway antagonists, primary screen, luciferase luminescence, Sufu-KO-LIGHT cells, uHTS | Sufu-KO-LIGHT fibroblasts, Gli luciferase reporter luminescence | inhibition, % at 5 µM | 340,000 compounds, 0.74% hits | AID 588413, 2011;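 active = inhibition above about 55%, limit read from the data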;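 note: 0% = DMSO-treated cells and 100% = wells with medium but no cells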
Mdm2-MdmX conf – Mdm2-MdmX complex disruptors, retested hits, confirmation, luminescence, single concentration | 10,000 compounds, 55% hits | Mdm2-MdmX binding, luminescent assay | inhibition, % at 8 µM | AID 489028, 2010 | shares compounds with Mdm2 MdmX PPI; in the data active = inhibition above about 40%
Full FLuc ctr – full-length luciferase signal inhibition, confirmation, counter-screen for Mdm2/MdmX interaction inhibitor project, cell-based, single concentration, SaOS-2; inhibition, % at 8 µM; shares compounds with Mdm2 MdmX PPI; SaOS-2 full-length luciferase counterscreen, luminescence; 6,200 compounds, 77% hits;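 active = mean inhibition at 8 µM reaching about 37%, which flags the compound as non-specific, limit read from the data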;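 note: p53-null SaOS-2 cells with luciferase driven by a doxycycline-inducible promoter; compound on cells about two nights before reading with doxycycline added after day one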
Starred values were filed as active, the others as inactive; ? = inconclusive; . = no result given.

SMILES	PAX8 inh HTS	Shn3 inh set2	CSC inhib	Mdm2 MdmX PPI	Beta cell apopt	Gli-Sufu block	Mdm2-MdmX conf	Full FLuc ctr
O=C1C(=O)c2ccc(-c3ccccc3)cc2-c2ccccc21	.	96*	131*	84*	98*	-1	100*	52*
C[C@H](CO)N1C[C@H](C)[C@@H](CN(C)CC2CCCCC2)Oc2ccc(NC(=O)Nc3ccccc3)cc2C1=O	-9	.	.	.	.	.	.	.
COC(=O)[C@@H]1C[C@]2(OC(=O)c3ccccc3)C=CC(=O)C[C@@H]2N1C(=O)OCc1ccccc1	57	-16	76*	94*	1	9	62*	34
Cc1ccc2c(c1)C(=O)C(=O)N2Cc1ccc(C(F)(F)F)cc1	32	-1	53	72*	-13	2	14	.
Cc1ccc(Nc2nc3c(c(=O)[nH]2)CCCC3)cc1	.	-31	3	-36	6	-38	.	.
O=C(C[C@H]1C=C[C@H](NC(=O)Nc2ccc3c(c2)OCO3)[C@H](CO)O1)NCc1ccccc1	-12	.	.	.	.	.	.	.
O=C1c2ccccc2-c2n[nH]c3cccc1c23	-9	-6	.	53*	.	0	32	.
COc1ccc(OC)c(C2C(C(=O)c3ccccc3)=C(C)Nc3nc4ccccc4n32)c1 (stereo unspecified)	4	5	4	98*	.	14	76*	80*
C=CCNC(=O)c1ccc(CN(c2ccc(OCC)cc2)S(=O)(=O)c2ccc(C)cc2)cc1	24	9	64	50	-1	12	40	50*
CCCCCOc1ccc(Br)cc1/C(C)=N/NC1=NCCN1	81*	?	-3	86*	45	38	67*	63*
O=C(NCc1cc(C(F)(F)F)ccc1Cl)c1cccc2c1C(=O)c1ccc(-c3ccc(OC(F)(F)F)cc3)cc1S2(=O)=O	.	.	19	77*	4	.	-13	.
COc1ccc(-c2ccccc2[C@@H]2[C@@H](C#N)N(C(=O)C3CCOCC3)[C@H]2CO)cc1	31	.	.	.	.	.	.	.
Cc1ccc(N(C)S(=O)(=O)c2cccc(C(=O)N(C)Cc3cnn(-c4ccccc4)c3)c2)cc1	19	57	.	66*	.	23	47*	96*
C=CCn1c(COc2ccccc2)nnc1SCC(=O)N/N=C/c1ccc(C)cc1	.	0	7	-7	-8	-1	.	.
CO[C@H]1CN(C)C(=O)c2cc(NC(=O)c3ccccc3F)ccc2OC[C@@H](C)N(C(=O)c2ccccc2F)C[C@@H]1C	9	.	.	.	.	.	.	.
COc1ccc(NC(=O)c2nc(C)c(C3(C)CC(c4ccccc4)=NO3)s2)cc1 (stereo unspecified)	44	21	64	59*	45	-3	58*	72*
CN(C)CC(=O)N[C@@H]1CC[C@H](CCNS(=O)(=O)c2ccccc2)O[C@@H]1CO	-6	.	.	.	.	.	.	.
Cc1ccc(CSc2nc3ccccc3cc2C=O)cc1	.	-4	70	64*	39	-6	65*	80*
CCOC(=O)c1c(C)[nH]c(C(=O)OCC(=O)N2CCc3ccccc32)c1C	.	23	-15	70*	0	1	-10	.
CCc1ccc2nc(N(CCCN(C)C)C(=O)c3ccc(S(=O)(=O)N4CCCc5ccccc54)cc3)sc2c1	-34	8	?	91*	20	-20	30	.
Cc1ccc(S(=O)(=O)N(C)C[C@@H]2OCCCC[C@H](C)Oc3ccc(NC(=O)Nc4c(C)noc4C)cc3C(=O)N([C@@H](C)CO)C[C@H]2C)cc1	2	.	.	.	.	.	.	.
CCCn1c2ccccc2c2nnc(SCC(=O)OC)nc21	.	9	.	10	-9	-5	.	.
CC(N)c1csc(NC(=O)c2cc(C(C)(C)C)nn2Cc2ccccc2)n1 (stereo unspecified)	-15	19	.	.	.	.	.	.
CN(C)CC(=O)N1CC2(C1)[C@H](c1ccccc1)[C@@H](CO)N2C(=O)C1CCC1	-8	.	.	.	.	.	.	.
